# Experimental data: PubChem BioAssay (Tox21)
# Results filed as inconclusive are left out. A number with no mark means an inactive call. Calls of active or inactive are those of the source. The call rests on the fitted dose curve.
# Test: qHTS assay for small molecules that induce genotoxicity in human embryonic kidney cells expressing luciferase-tagged ATAD5 - cell viability (AID 651634); further: nearly all actives have a fitted effect of over 25% in size
# Settings: HEK293T ATAD5-luc cells viability, CellTiter-Fluor, 15.5 h; series mostly up to 83.3 µM; activity, negative = cytotoxicity: at the top concentration
# Method in brief: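 Fluorescence from CellTiter-Fluor, reporting protease activity within live cells, served as the viability read-out. HEK293T cells carrying luciferase-tagged ATAD5 had been treated with compound for 15.5 hr at 37C.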
# On the % scale 0 is the no-effect control and ±100 the full control effect; potency means the concentration at half of the fitted maximal effect.
SMILES,Potency,"activity, negative = cytotoxicity"
ClC=C(Cl)Cl,inactive,
CC(c1ccc(O)cc1)(c1ccc(O)cc1)c1ccc(O)cc1,,9.44%
C=CC(C)=O,,16.9%
CC1CC(CC2CCC(N)C(C)C2)CCC1N (stereo not drawn),,-4.8% [at 95.3 µM]
CCN(C)N=O,,9.87%
II,,-6.61%
O=NN1CCNCC1,,19.9% [at 95.3 µM]
CCCCNP(N)(N)=S,,20.4%
c1ccc(C2CC2)c(OCC2=NCCN2)c1,,13.6%
CCOP(=S)(OCC)Oc1nc(Cl)c(Cl)cc1Cl,inactive,
CCCCCCC#N,,11.5%
Cn1sc(Cl)cc1=O,inactive,
CCCCCCCCOC(=O)c1ccc(C(=O)OCCCCCCCC)c(C(=O)OCCCCCCCC)c1,,7.28% [at 95.3 µM]
O=NN1CCCCCC1,,14%
CCOc1nc(F)cc2nc(S(=O)(=O)Nc3c(Cl)cccc3Cl)nn12,,-8.88%
CCBr,,8.93% [at 95.3 µM]
Brc1ccc(Oc2ccccc2)cc1,inactive,

SMILES,Potency,"activity, negative = cytotoxicity"
Cc1ccc2ccccc2c1,,-9.41%
N#CCc1ccccc1,,8.07% [at 95.3 µM]
CC/C(=N\OC/C=C/Cl)C1=C(O)CC(C2CCOCC2)CC1=O (stereo not drawn),,9.12%
N#Cc1cc(I)c(O)c(I)c1,,-22.7%
COC(=O)C(Cl)C(=O)OC,,11.2%
O=[N+]([O-])c1ccccc1CCl,,-2.94% [at 95.3 µM]
COc1cc(CC(C)N)cc2c1OCO2 (stereo not drawn),,13.3% [at 95.3 µM]
Nc1nc(=S)[nH][nH]1,,7.86%
Nc1nc(N)nc(N)n1,,12.7% [at 95.3 µM]
COCC(C)N(C(=O)CCl)c1c(C)csc1C (stereo not drawn),inactive,
c1ccc(CN2CCNCC2)cc1,,-7.05% [at 260 µM]
CCCCCCCCCC(=O)O[C@H]1CC[C@H]2[C@@H]3CCC4=CC(=O)CC[C@@H]4[C@H]3CC[C@]12C,,3.34%
C=CCC1([C@H](C)CCC)C(=O)NC(=O)NC1=O,,17.4%
CCOP(=O)(OCC)SCCSCC,,-2.44%
Cc1cc(=O)[nH]o1,,8.73% [at 95.3 µM]
IC(I)=C(I)I,27.3 µM (active),
CN1C(=O)NC(=O)C(C)(C2=CCCCC2)C1=O (stereo not drawn),inactive,

# Test: qHTS assay for small molecule disruptors of the mitochondrial membrane potential - cell viability (AID 720634); further: nearly all actives have a fitted effect of over 20% in size;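 on activity change, negative = cytotoxicity: human HepG2 liver cancer cells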
# Settings: HepG2 viability, ATP luminescence (CellTiter-Glo), 1 h; series mostly up to 83.2 µM; activity change, negative = cytotoxicity: at the top concentration
# Method in brief: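 Cells: HepG2, 2,000/well, attached overnight. Compound 1 hr, 37 C/5% CO2. +m-MPI dye, +CellTiter-Glo 30 min RT. Readout: luminescence (ATP).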
SMILES,Potency,"activity change, negative = cytotoxicity"
ClC=C(Cl)Cl,inactive,
CC(c1ccc(O)cc1)(c1ccc(O)cc1)c1ccc(O)cc1,,-11.5%
C=CC(C)=O,,11.9%
CC1CC(CC2CCC(N)C(C)C2)CCC1N (stereo not drawn),,5.44% [at 95.3 µM]
CCN(C)N=O,,9.26%
II,,-9.65%
O=NN1CCNCC1,,9.62% [at 95.3 µM]
CCCCNP(N)(N)=S,,3.93%
c1ccc(C2CC2)c(OCC2=NCCN2)c1,,-6.57%
CCOP(=S)(OCC)Oc1nc(Cl)c(Cl)cc1Cl,6.87 µM (active),
CCCCCCC#N,,11.8%
Cn1sc(Cl)cc1=O,inactive,
CCCCCCCCOC(=O)c1ccc(C(=O)OCCCCCCCC)c(C(=O)OCCCCCCCC)c1,,-4.15% [at 95.3 µM]
O=NN1CCCCCC1,,5.63%
CCOc1nc(F)cc2nc(S(=O)(=O)Nc3c(Cl)cccc3Cl)nn12,,3.82%
CCBr,,12.4% [at 95.3 µM]
Brc1ccc(Oc2ccccc2)cc1,inactive,

SMILES,Potency,"activity change, negative = cytotoxicity"
Cc1ccc2ccccc2c1,,6.44%
N#CCc1ccccc1,,-5.81% [at 95.3 µM]
CC/C(=N\OC/C=C/Cl)C1=C(O)CC(C2CCOCC2)CC1=O (stereo not drawn),,12.3%
N#Cc1cc(I)c(O)c(I)c1,4.33 µM (active),
COC(=O)C(Cl)C(=O)OC,,2.68%
O=[N+]([O-])c1ccccc1CCl,,-8.75% [at 95.3 µM]
COc1cc(CC(C)N)cc2c1OCO2 (stereo not drawn),,-4.41% [at 95.3 µM]
Nc1nc(=S)[nH][nH]1,,6.12%
Nc1nc(N)nc(N)n1,,6.05% [at 95.3 µM]
COCC(C)N(C(=O)CCl)c1c(C)csc1C (stereo not drawn),inactive,
c1ccc(CN2CCNCC2)cc1,,4.86% [at 257 µM]
CCCCCCCCCC(=O)O[C@H]1CC[C@H]2[C@@H]3CCC4=CC(=O)CC[C@@H]4[C@H]3CC[C@]12C,,19.2%
C=CCC1([C@H](C)CCC)C(=O)NC(=O)NC1=O,,-7.8%
CCOP(=O)(OCC)SCCSCC,,-0.534%
Cc1cc(=O)[nH]o1,,3.75% [at 95.3 µM]
IC(I)=C(I)I,,-26.2%
CN1C(=O)NC(=O)C(C)(C2=CCCCC2)C1=O (stereo not drawn),inactive,
